Data on 40 sequences can be found in the supplement of paper PMC6555819.

This assay relates to VDR:RXRa (NR concentration 270 nM, RXRa partner concentration 90 nM). Nature of the assay: PBM binding z-score (relative to random genomic background probes); higher = stronger binding; sequences stand for … in GC…GCGATTGACAGCGTAGAATGAAGG
The method, then: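 Protein-binding microarray (Agilent 4x180K custom design, double-stranded 60-nt probes: 5' GC cap, 34-nt variable region, 24-nt constant primer region; full probe sequence given). Purified or IVT nuclear receptor:RXRα heterodimers (3:1 NR:RXRα, mostly 270:90 nM) or homodimers were incubated for 1 h in PBS with 2% milk and no ligand, then detected with Alexa488 antibodies. Fluorescence from o1-orientation probes (~5 replicates averaged) was converted to z-scores against 500 random hg19 background probes. Variable regions are seed direct-repeat (DR0–DR5) sites, all their single-nucleotide variants and half-site ablations.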
TCTGCTAGGTCAGTTGGTCACCTAACGAGCTGCC displayed a PBM binding z-score of 0.235.
With CCTTATGGGTCACTCCAGGTTATAGCATCGGAGT, the PBM binding z-score turned out to be 3.33.
TCTGCTAGGTCAGCGATGGTCAGCTAATCTGCTA displayed a PBM binding z-score of 0.126.
In the case of AAAACAGGGTCACTAGGCCAGAGTAGGTACGAAT, the PBM binding z-score was found to be 4.38.
For the sequence ACAGACAGGTGATGAAGCTAACTCAGGCTATCAT, the PBM binding z-score was -0.278.
Turning to GCGACTGGGACAAAGCAGGTTACCATAAGGTTGG, the PBM binding z-score was -0.0797.
In the case of AGAATGAGGTTATTAAAATCAGGGAATTGCGGTC, the PBM binding z-score came to 0.984.
ATATGTAGGTTAAGGGTCATTCAAGTTGGTTCGC showed a PBM binding z-score of 5.82.
Sequence TCTATTAGTTCAAGGGCAACCGACGAGTCCGTTT had a PBM binding z-score of 2.38.
For ATCGACAGGTCGAAGGTGAGTATACCCACCCGAA the value was 0.627.
Regarding TCATATAGGTAAACAGGTGACAGTCCGTAAGTTA, the PBM binding z-score was 0.94.
For ACAGACAGGTGAGTGAACGTAACTCAGCTGGACG the value was -0.318; for GCTTGTAGATCCAGGTTAAGAAAGACTAAGCTAA, -0.307; for CCTTACGGGTCACTCCAGGTGATAGCATCGGAGT, 3.34.
Consider ATCGAAAGGTCTTGAGGTGAGTATACAGAAAGGC, for which the PBM binding z-score is 0.496.
For CGTCAAAATTCAACTAAGGTAACGTAAAGCACGC the value was 0.298; for AGAACGAGTGCACGCTGAGTTGATAGCAGAGTAG, 2.1.
For TCTCGGAGGCCACGAAAGGTCAGAGCTCGACATC the value was 3.62; for ATCGAAAGGTCGAAGGTGTGTATACCCACCCGAA, 2.43.
Regarding GCTTACGGGTTAAAGGTTATAGCATGAATAGAAT, the PBM binding z-score amounted to 3.18.
As to CCTACTGGGCCCAAAAGGTCATTGATGCCGATAA, the PBM binding z-score worked out at 4.63.
CCTCGGAGGACATAAGGTCAGAGCTGTCCGCTTT returned a PBM binding z-score of 1.91.
In the case of CCCACTGGGCCACGAAAGGTCATTGATTCAGTGA, the PBM binding z-score is 4.18.
With CCTTACGGGACAAGGTTATAGCACGGGTGGTACG, the PBM binding z-score was found to be 0.416.
ATCGAAAGGTTGTGAGGTGAGTATACAGAAAGGC: the PBM binding z-score is 0.652.
For the sequence TCAGACAGGTGAAGCTAACTCAGGTACGCAGTCG, the PBM binding z-score is 0.334.
Sequence ATCGAAAGGTCCAGGTGAGTATAGAGAAAGGGAA came in with a PBM binding z-score of 0.18.
The value for CCTAGCAGGCCAAGGTCACTCAAGCATTTCGCTT was 2.88; that for TCTTGTAGATCAGGAGGTTAAGAAAGCTGGCCAA was 0.556.
The sequence CGAACTAGGTCAAGGACAGTGTATCTCCGCACGC displayed a PBM binding z-score of 1.78.
Take AGAACGAGGGCACGCTGAGTTGATAGCCGAGTAG: the PBM binding z-score was found to be 2.07.
For CTCGAAAGGTCTGTTGAGGTGAGTATACGGATAA, the PBM binding z-score was 0.221.
The value for CGTCCAAGGTCAATGCTAGGTCAGTGAAAGCATT was 4.81; that for TCTCGGATGACACGAAGGTCAGAGCTTTCCAGAG was 1.46; that for CCGACTGGGGCATAAGGTTACCATGAGCCAGCCC was 0.177.
Consider CCTTACGGGTCACCCCAGGTTATAGCATCGGAGT, for which the PBM binding z-score is 4.91.
In turn, CCTAGCAGGCCAATCTGGGTCACACAAGGCTTGA gave a PBM binding z-score of 1.09.
In the case of ATACCAAGGTGATCGTGAGGTCGTTGAGACTAAC, the PBM binding z-score stood at 2.9.
For ACTATTAGTTGACTTAGGGCAACCGTTACGACGC the value was 0.577.
For the sequence CTACCAAGGTGAACAAGGTCGCTGATTACTATTC, the PBM binding z-score turned out to be 5.5.
